# Screens: PubChem, several laboratories
# GDH-TPI inh – inhibits GDH-TPI coupling enzymes, artifact for Mtb FBA screen. GDH-TPI coupled enzyme counterscreen, NADH absorbance. inhibition, % at 4.8 µM. 360,000 tested, 1.2% active; in the data active means inhibition above about 30%;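 further: 0% = DMSO wells and 100% = wells lacking the enzyme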
# PfHsp40 yeast – compounds rescuing yeast from Plasmodium falciparum HSP40 toxicity; growth rescue, % at 12.5 µM; 340,000 tested, 0.68% active; AID 504582; S. cerevisiae expressing PfHsp40, growth rescue, ATP luminescence; in the data active means growth rescue above about 28%, passing the limit was not always enough;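 further: yeast W303a lacking pdr1 and pdr3 grown in galactose medium; growth measured after three days at 30 °C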
# PrPC TRFRET – cell surface PrPC inhibition, primary TR-FRET screen; inhibition, % at 13.8 µM; 370,000 tested, 0.43% active; TR-FRET read-out; P04156; in the data active means inhibition above about 24%; further: 0% = median of the test wells and 100% = reference compound wells
# BJeLR viability – kills HRASV12-expressing BJeLR cells | AID 1554 | BJeLR (HRASV12) viability, CellTiter-Glo ATP luminescence, 48 h | 300,000 tested, 0.17% active | inhibition, % (test concentration not listed); in the data active means inhibition above about 50%
# Mtb FBA inh – inhibitors of M. tuberculosis fructose-bisphosphate aldolase; purified M. tuberculosis FBA, fluorescence read-out; 360,000 tested, 2.3% active; AID 588726; inhibition, % at 1 µM; in the data active means inhibition above about 27%;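 further: 0% = vehicle and 100% = reference inhibitor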
# Target sequence (P9WQA3 whole entry, looked up): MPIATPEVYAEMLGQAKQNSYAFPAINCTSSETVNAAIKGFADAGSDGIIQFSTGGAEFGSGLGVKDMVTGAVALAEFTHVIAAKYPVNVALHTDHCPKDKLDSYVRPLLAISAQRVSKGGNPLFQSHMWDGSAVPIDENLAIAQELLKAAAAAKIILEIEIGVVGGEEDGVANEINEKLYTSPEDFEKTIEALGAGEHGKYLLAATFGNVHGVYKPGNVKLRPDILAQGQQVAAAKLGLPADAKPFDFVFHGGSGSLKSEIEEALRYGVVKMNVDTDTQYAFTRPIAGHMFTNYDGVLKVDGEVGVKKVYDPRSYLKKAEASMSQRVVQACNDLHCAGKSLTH
# PrP UTR inh – suppresses PrP 5' UTR mRNA reporter expression. inhibition, % (no concentration beside the values). cell-based PrP 5' UTR mRNA reporter, plate reader. 340,000 tested, 0.35% active; in the data active means inhibition above about 52%; further: 0 = median of the neutral control wells
# PrPC confirm – confirmation of inhibitors of cell surface human prion protein; 1,500 tested, 65% active; cell surface PrPC level, TR-FRET; inhibition, % at 13.8 µM; shares compounds with PrPC TRFRET; AID 743200; in the data active means inhibition above about 25%
# LD9 cytotox – LD9 cell cytotoxicity, PrPc inhibitor counter-screen; shares compounds with PrPC TRFRET; LD9 cells cytotoxicity, luminescence viability; inhibition, % at 13.8 µM; 1,500 tested, 29% active; AID 743201; in the data active means inhibition above about 9.5%
# * = called active by the depositor; · = no result given. Compounds with a hit are over-represented: about 4.5% of the library has one in this group of screens.
SMILES,GDH-TPI inh,PfHsp40 yeast,PrPC TRFRET,BJeLR viability,Mtb FBA inh,PrP UTR inh,PrPC confirm,LD9 cytotox
COC1=CC(=O)c2c(ccc3ncnc(N)c23)C1=O,13,-1,61*,·,-2,32,84*,98*
Cn1cccc1C(=O)N1CCN(S(=O)(=O)c2cccs2)CC1,·,·,-3,·,·,·,·,·
CCN(CC)c1ccc2c(c1)C(=O)N(C)C2=O,6,0,-3,2,-7,-30,·,·
COc1ccnc(Oc2ccccc2)c1C(=O)N/C=N/OCc1ccccc1F,0,0,-1,4,-1,-39,·,·
Cc1ccc(CSC(Nc2ccc(F)cc2)=C(C#N)C#N)cc1,12,0,33*,42,-3,-15,36*,25*
O=C(COc1nsnc1N1CCOCC1)Nc1ccc(Cl)cc1,5,0,26*,-2,5,-27,8,-3
O=C1NC[C@H](CCCCN2C[C@H](Cc3ccc(O)cc3)N(CC3CCCCC3)C(=O)C2=O)N(CC2CCCCC2)C1=O,·,·,25*,·,·,·,24,-1
CCOC(=O)[C@]12CCCC=C1N(CCCOC)C(=O)[C@@H]2CC(=O)NCc1cccs1,·,·,-2,·,·,·,·,·
O=C(N/N=C/c1ccccc1OCc1ccccc1)c1cccs1,21,1,3,18,-4,-22,·,·
CC(=O)Nc1sc2c(c1-c1nc3ccccc3s1)CCCN(C(C)C)C2,·,·,38*,·,·,·,30*,33*
CCC(Sc1ncnc2sc(C)c(C)c12)C(=O)OC (stereo not given),14,-2,80*,-1,1,-18,106*,-2
O=[N+]([O-])c1cccnc1S(=O)(=O)c1ccccc1,2,104*,38*,-1,1,-15,-7,98*
CC1=C(O)C(=O)C=C2C1=CC=C1C2(C)CCC2(C)C3CC(C)(C(=O)O)CCC3(C)CCC12C (stereo not given),5,0,62*,·,-3,24,89*,98*
O=C1CSC(c2cn(-c3ccccc3)nc2-c2cc3ccccc3o2)N1Cc1ccccc1 (stereo not given),7,0,8,-7,14,-28,·,·
C=C(C)COc1ccc2c(CC)cc(=O)oc2c1C,11,0,8,-2,21,-11,·,·
Cn1c(CNc2ccc(F)cc2)nc2ccccc21,13,-1,3,8,4,-57,·,·
CCCCc1c(-c2ccccc2OC)ncn1Cc1cc(F)cc(F)c1,·,·,4,·,·,·,·,·
COc1ccc(C(C)(C)C)cc1NC(=O)Nc1ccc2c(c1)OCO2,-1,15,25*,-5,-2,-7,16,-1
COc1cc(NC(=O)Nc2ccc3c(c2)OCO3)cc(OC)c1OC,7,0,3,0,3,-20,·,·
CC(C)=CCc1c(O)cc(O)c2c(=O)c3c(CC=C(C)C)c(O)ccc3oc12,·,·,·,6,·,·,·,·
O=C(O)c1cc(-c2ccc(/C=N/Nc3ccc([N+](=O)[O-])cn3)o2)ccc1Cl,4,1,-7,-4,-5,-28,·,·
CCN(CC)C(=O)C1CCCc2c1[nH]c1ccc(Cl)cc21 (stereo not given),1,11,26*,28,3,5,7,-7
O=C(CSc1ncnc2ccccc12)NCCc1ccccc1,-3,-1,62*,-1,-5,-25,79*,-8
CCc1cc2ccccc2nc1SCC(=O)Nc1cc(OC)c(OC)cc1C(=O)O,0,0,40*,2,15,-24,5,-4
